Screening results deposited in PubChem BioAssay by National Center for Advancing Translational Sciences (NCATS).
D3 antag: blocks the human D3 dopamine receptor. P35462. D3R cells, DiscoveRx beta-arrestin luminescence, antagonist mode; active compounds read low. max response, negative = inhibition, %. 360,000 compounds, 2.5% hits; in the data active = max response below about -50%; inconclusive = no clear call, values can overlap the other calls; also: % is scaled to controls: 0 for no effect and ±100 for the full control effect
Target sequence (P35462 whole entry, looked up): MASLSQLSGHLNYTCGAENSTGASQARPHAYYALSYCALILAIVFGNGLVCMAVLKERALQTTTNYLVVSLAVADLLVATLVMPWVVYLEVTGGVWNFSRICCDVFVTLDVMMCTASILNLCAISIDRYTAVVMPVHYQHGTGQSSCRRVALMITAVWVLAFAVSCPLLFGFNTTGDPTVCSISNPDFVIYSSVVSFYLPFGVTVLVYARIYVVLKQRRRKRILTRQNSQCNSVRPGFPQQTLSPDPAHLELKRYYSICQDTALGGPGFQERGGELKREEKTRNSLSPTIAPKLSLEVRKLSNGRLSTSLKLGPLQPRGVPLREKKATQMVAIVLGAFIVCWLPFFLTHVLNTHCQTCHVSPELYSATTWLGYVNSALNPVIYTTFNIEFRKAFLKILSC
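Cells expressing the human receptor were seeded at 1500 cells/well, incubated overnight at 37 degrees C in 5% CO2, then exposed to library compounds with dopamine controls for 90 minutes at 37 degrees C before luminescent detection.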
DRD3 agonist: agonists of human D3 dopamine receptor | P35462 | D3R DiscoveRx beta-arrestin cells, luminescence, 90 min | max activation, % | 410,000 compounds, 0.58% hits | AID 652048; in the data active = max activation above about 30%; also: 0% is about no effect
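Agonist-mode cell screen: cells plated at 1500/well and incubated overnight at 37 °C, then exposed to library compounds for 90 min at 37 °C. Detection reagent was added for 30–60 min at room temperature, and luminescence was read.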
BCR signal inh: blocks chronic active B-cell receptor signaling | ABC-DLBCL IkBa-CBG/CBR reporter, luminescence ratio, 4 h | Potency, µM (top dose mostly 46.1 µM), for inactives: at the top dose activity change, negative = inhibition, hits mostly inhibitors | 340,000 compounds, 0.05% hits | AID 493014; active = well fitted inhibition curve with a large enough effect in the signal ratio, with a control signal flat, not every such curve was filed as active; inconclusive = small, poorly fitted or top-dose-only effect, or effect the other way, or a change in a side signal; the % refers to the signal ratio;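 also: potency is read from the fitted curve at half-maximal effect; plate controls were basal doxycycline-induced cells for no effect and cells given 10 µM MG132 for full effect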
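Concentration-response series (up to 46 uM) were applied to TMD8 dual-reporter cells for 4 h at 37C with doxycycline. Green/red ratio, after filter-overlap correction, defined %Activity; red signal alone was normalised to basal cells and zero luminescence.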
D1 potentiator: human D1 dopamine receptor positive modulation | HEK293 TREx D1 cells, calcium flux, dopamine EC20 potentiation | potentiation, % at 10 µM | 360,000 compounds, 0.036% hits; in the data active = potentiation above about 30%; also: 0% is about no effect
D1 antagonist: antagonists of human D1 dopamine receptor | HEK293 TREx D1 cells, calcium flux, dopamine EC80; active compounds read low | activity change, negative = inhibition, % at 10 µM | 360,000 compounds, 3.2% hits | AID 504652; in the data active = activity change below about -30%; also: % is scaled to controls: 0 for no effect and ±100 for the full control effect
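Allosteric or orthosteric antagonism assessed as attenuation of the calcium response to EC80 dopamine, added 180 s after compound, in induced HEK293 Trex D1 cells loaded with no-wash calcium dye.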
D1 ag: human D1 receptor agonism | P21728 | HEK293 T-REx D1 cells, calcium flux, agonist mode | activation, % at 2 µM | 360,000 compounds, 1% hits | AID 504660; in the data active = activation above about 30%; also: 0% is about no effect
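Agonism was scored from calcium flux recorded over 180 s (1 read/s) after pintool compound addition, following a 10-cycle baseline. Cells were inducible force-coupled HEK293 TREx D1, plated overnight at 30 C and loaded with no-wash calcium dye.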
The depositor's hits bear a star; ? = inconclusive; . = not tested or not shown. A selection: hits, their analogues and other compounds. The true share with any hit is near 6%.

SMILES	D3 antag	DRD3 agonist	BCR signal inh	D1 potentiator	D1 antagonist	D1 ag
Cc1noc(C)c1-c1ccc(C(=O)NCCc2ccccc2)c2occc12	?	-8	.	.	.	.
Cc1ccc(CN2CCSc3ccc(C(=O)NC4CCN(Cc5ccccc5)CC4)cc32)cc1	-83*	-19	-1%	-2	-13	2
COc1ccc(C(=O)CSc2n[nH]c(-c3ccco3)n2)cc1	-59*	4	-1%	-6	-5	0
N#Cc1ccc(OCC(=O)N2CCN(C(=O)c3ccco3)CC2)cc1	1	2	-4%	3	-35*	2
Cc1ccc2c(=O)cc(C(=O)Nc3ccc(S(=O)(=O)Nc4nc(C)cc(C)n4)cc3)oc2c1	.	5	.	4	-9	0
O=[N+]([O-])c1c(Nc2ccc(O)cc2)cc(Cl)c2nonc12	-161*	-13	?	-4	-42*	3
O=S(=O)(Nc1ccc2c(c1)nc1n2CCN(Cc2ccccc2)C1)c1ccc(Cl)cc1	-58*	-4	?	-4	-11	2
CC(C)Cn1c(SCc2nc3ccccc3c(=O)[nH]2)nc2ccccc2c1=O	14	46*	15%	-7	9	2
O=C(NCc1ccccc1)C1c2ccccc2OCC(=O)N1Cc1ccccc1 (stereo not given)	36	4	.	.	.	.
CCc1nc2c(OCC=C(C)C)cccn2c1N(C)C(=O)c1ccc(OC)cc1	-61*	2	.	.	.	.
COc1cccc(CNc2nc3ccccc3n2C)c1O	-57*	-16	3%	-20	2	1
COc1ccc(CCC(C)Nc2ccc(F)c(F)c2)cc1 (stereo not given)	2	-5	1%	-11	9	1
CN(CC1CCOCC1)C(=O)CC1C(=O)NCCN1Cc1cccc(C(F)(F)F)c1 (stereo not given)	7	-9	-1%	6	-77*	2
O=C(NCCSC1CCCCC1)c1ccccc1	-3	-2	-3%	-16	-77*	0
COc1cc(Nc2c3c(nc4ccccc24)CCC3)cc(OC)c1OC	?	-16	20µM*	-1	-2	-1
CC(=O)Nc1ccc([N+](=O)[O-])cn1	-53*	-8	5%	4	-11	1
CCNc1ccc(C(=O)OCC(=O)NC(=O)NCC(C)C)cc1[N+](=O)[O-]	7	4	0%	-2	-16	1
COc1ccc(Cn2c(NCC(C)C)nc3c2c(=O)n(C)c(=O)n3C)cc1	.	-2	.	0	-41*	2
CSc1ccc(CCNC(=O)C(C)n2c(C)c3cnn(-c4ccccc4)c(=O)c3c2C)cc1 (stereo not given)	.	-17	.	0	7	-3
CS(=O)(=O)N(CC(=O)N1CCOCC1)c1ccccc1	12	0	-3%	-1	-10	1
COc1ccccc1NC(=O)CSCc1cc(=O)c2cccc(Cl)c2[nH]1	.	7	.	-1	-48*	1
COc1ccc(C(=O)Nc2cccc(/C(C)=N/NC(=O)c3ccc([N+](=O)[O-])cc3)c2)cc1OC	8	6	-8%	-10	-34*	0
COc1ccc(S(=O)(=O)N2CCCCC2)cc1NC(=O)CSc1nnc(C2CC2)n1C	-12	0	10%	1	-2	0
O=C(OCn1ncc(Br)c(Br)c1=O)c1ccc(F)cc1	-83*	-13	?	-3	-3	4
CCOC(=O)CSc1nc2ccc(NC(=O)c3ccc(Cl)cc3)cc2s1	.	2	.	-1	-22	11
SMILES	D3 antag	DRD3 agonist	BCR signal inh	D1 potentiator	D1 antagonist	D1 ag
O=S1(=O)CC(N2CC=CC2)CN1Cc1cn(Cc2cccc(Cl)c2)nn1 (stereo not given)	19	7	.	.	.	.
Cc1cccnc1C(c1ccc(F)cc1)N(C)C(=O)C1CCN(CCOc2ccc(Cl)cc2Cl)CC1 (stereo not given)	-74*	-3	.	.	.	.
CC1C/C(=C/c2ccco2)C(=O)/C(=C/c2ccco2)C1 (stereo not given)	.	.	?	-7	-2	5
Cc1ccc2nc(N/C(=N/S(=O)(=O)c3ccc(F)cc3)c3ccccc3)sc2c1	-3	4	?	-13	-44*	9
CCOC(=O)C1CCN(S(=O)(=O)c2ccc3[nH]c(=O)oc3c2)CC1	4	-3	?	0	-6	5
CCC(=O)Nc1nnc2n1CCS2	.	2	.	-3	12	0
c1ccc(N2CCN(c3nnc(Cc4cccnc4)c4ccccc34)CC2)nc1	7	42*	?	-3	-6	0
Cc1ccc(C)c(S(=O)(=O)Nc2ccc(C(=O)NCC(c3ccco3)N(C)C)cc2)c1 (stereo not given)	-53*	0	-5%	-2	-1	4
COc1ccc(N2C(=O)CS(=O)(=O)C23C(=O)N(Cc2c(F)cccc2Cl)c2ccccc23)cc1 (stereo not given)	.	2	.	-2	-11	5
Cc1ccc(OCCCN(C)C)c(Br)c1	4	-20	0%	-2	6	1
COc1cccc(NC(=O)c2oc3ccccc3c2NC(=O)c2ccc(F)c(F)c2)c1	.	-9	.	-3	-18	8
COc1ccc(OCCSc2ccc(S(=O)(=O)N3CCCC3)cn2)cc1	7	13	-2%	.	0	22
CCOc1ccc(S(=O)(=O)NCC(c2ccco2)S(=O)(=O)c2ccc(F)cc2)cc1 (stereo not given)	.	4	0%	-1	.	0
CC(C)N1CCCC(C)(C(=O)Nc2nc3ccccc3n2C)C1 (stereo not given)	20	10	.	.	.	.
CCC(C(=O)Nc1ccc(C)cc1)c1ccccc1 (stereo not given)	3	-3	2%	0	11	12
CCOc1cc(/C=N/n2cnnc2)cc(Br)c1O	5	3	0%	-3	-92*	1
CC(C)=CCc1c2c(c3occ(-c4ccc(O)cc4)c(=O)c3c1O)C=CC(C)(C)O2	36	69*	?	3	5	0
